Rows were chosen to be rich in hits. Some 3.8% of all compounds tested hit in one or more screens of this group.
HepG2 tox-1 = kills HepG2 cells in TGF-b inhibitor counter-screen; Potency, µM (doses to about 46.1 µM), without a hit: at the top dose activity change, negative = cytotoxicity, hits mostly cytotoxic; HepG2 CAGA-GFP viability, ATP luminescence, 18 h; hit rate 0.76% among 410,000
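HepG2 CAGA-GFP cells (1000/well, DMEM with 1% FBS) received compound, then TGF-beta at 500 pg/mL final, and were incubated 18 hours at 37 degrees C. Viability was read by CellTiter-Glo luminescence. Media-only wells were set as complete cell-killing and DMSO as no toxicity.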
S2 tox = viability counter-screen for ATXN expression inhibitors; S2 cells (HEK-293 line with an ATXN2-luciferase reporter) viability, CellTiter-Fluor protease fluorescence, 24 h; Potency, µM (highest dose often 56.7 µM), usual class: cytotoxic; hit rate 0.49% among 400,000; further: nearly all actives have a fitted effect of over 40% in size
TGFb SMAD3 inh = inhibitors of TGF-b signaling; HepG2 CAGA-GFP TGF-b/SMAD3 reporter, GFP fluorescence, 18 h; TGF-beta stimulated, 500 pg/mL final; Potency, µM (series often up to 46.1 µM), without a hit: at the highest dose activity, negative = inhibition, actives largely listed as inhibitors; hit rate 1.2% among 410,000; further: on the % scale 0 is the no-effect control and ±100 the full control effect; nearly all actives have a fitted effect of over 65% in size
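HEPG2 CAGA-GFP cells (1000/well, DMEM with 1% FBS) were pre-incubated 2 h at 37 degrees C, given compound by pin tool, then stimulated with TGF-beta at 500 pg/mL final for 18 h before per-cell GFP fluorescence imaging.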
HT1080-NT tox = kills 2HG-producing HT-1080-NT fibrosarcoma cells; HT-1080-NT fibrosarcoma viability, CellTiter-Glo ATP luminescence, 48 h; Potency, µM (series often up to 46.1 µM), without a hit: at the highest dose activity, negative = less viability, hits mostly cytotoxic; hit rate 1.6% among 360,000; AID 686970;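 further: NT is the 2HG producing partner of a matched IDH1 knockdown line; 0% = DMSO-treated cells and -100% = media-only wells without cells; nearly all actives have a fitted effect of over 55% in size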
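Fibrosarcoma NT cells, 750 per well in 5% FBS RPMI, were exposed to compound for 48 hours. Viability: CellTiter-Glo luminescence.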
HT1080 IDH1KD tx = kills HT-1080 cells with IDH1 knockdown; Potency, µM (highest dose often 46.1 µM), for inactives: top-dose activity, negative = toxicity, hits mostly cytotoxic; hit rate 2% among 360,000; HT-1080 IDH1 knockdown viability, ATP luminescence, 48 h;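 further: 0% = DMSO wells and -100% = cell-free medium wells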
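IDH1KD HT-1080 cells, 750/well, RPMI + 5% FBS; compound pinned after 2 h settling; 48 h, 37 °C; CellTiter-Glo luminescence; % activity normalised to DMSO and no-cell wells; curves fitted, classed by r2 and efficacy.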
ATXN2 expr inh = ATXN2 expression inhibition; hit rate 0.72% among 360,000; AID 1745845; HEK-293 ATXN2-luciferase reporter, luminescence, 24 h; Potency, µM (highest dose often 57 µM), inactives show top-dose activity change, negative = inhibition, hits mostly inhibitors; further: on the % scale 0 is the no-effect control and ±100 the full control effect; nearly all actives have a fitted effect of over 55% in size
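qHTS (up to 57 uM final) was run with 24 h compound exposure of reporter cells at 37 °C. Each well was multiplexed: SteadyGlo luminescence measured ATXN2-luciferase expression after a fluorogenic Gly-Phe-AFC viability readout (25 uM final).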
TGFb CAGA inh = TGF-b pathway inhibition, cherry-pick retest; shares compounds with TGFb SMAD3 inh; HepG2 CAGA-GFP TGF-b reporter, GFP fluorescence, 18 h; cells stimulated with TGF-beta, 500 pg/mL; Potency, µM (highest dose often 46.1 µM), inactives show at the highest dose activity, negative = inhibition, most hits filed as inhibitors; hit rate 63% among 1,600; AID 720534; further: on the % scale 0 is the no-effect control and ±100 the full control effect; nearly all actives have a fitted effect of over 65% in size
HepG2 tox-2 = HepG2 cytotoxicity, TGF-b inhibitor counterscreen. hit rate 27% among 1,600. AID 720535. Potency, µM (doses to about 46.1 µM), inactives show at the highest dose activity, negative = cytotoxicity, most hits filed as inhibitors. shares compounds with TGFb SMAD3 inh. HepG2 CAGA-GFP viability, ATP luminescence, 18 h; cells stimulated with TGF-beta, 500 pg/mL; further: on the % scale 0 is the no-effect control and ±100 the full control effect; nearly all actives have a fitted effect of over 70% in size
CCL64 TGFb inh = orthogonal confirmation of TGF-b inhibitors in CCL64 cells. shares compounds with TGFb SMAD3 inh. CCL64 CAGA-GFP reporter, TGF-b stimulated, GFP fluorescence, 18 h. Potency, µM (highest dose often 46.1 µM), for inactives: at the top dose activity, negative = inhibition, most hits filed as inhibitors. hit rate 41% among 1,600. AID 720536; further: nearly all actives have a fitted effect of over 65% in size
TGFb COP inh = blocks TGF-b signaling in HepG2 COP reporter; shares compounds with TGFb SMAD3 inh; HepG2 COP-GFP TGF-b reporter, GFP fluorescence, 18 h; cells stimulated by added recombinant TGF-beta; Potency, µM (titrated, usually from 46.1 µM), for inactives: at the top dose activity, negative = inhibition, most hits filed as inhibitors; hit rate 3% among 1,600; further: nearly all actives have a fitted effect of over 70% in size
Numbers without * were called inactive; i = inactive; ? = inconclusive; / = not tested or not shown. The call rests on the fitted dose curve; in most records, active means well fitted curve in the direction sought with a large enough effect; inconclusive means small, poorly fitted or top-dose-only effect, or another doubt; inactive means no such curve, though single readings can be large; an effect the other way counts as inactive or inconclusive. Potency means the concentration at half of the fitted maximal effect.

SMILES	HepG2 tox-1	S2 tox	TGFb SMAD3 inh	HT1080-NT tox	HT1080 IDH1KD tx	ATXN2 expr inh	TGFb CAGA inh	HepG2 tox-2	CCL64 TGFb inh	TGFb COP inh
O=c1c(=O)n(-c2ccccc2)ccn1Cc1c(F)cccc1Cl	-31%	/	1%	/	/	/	/	/	/	/
CC(C)C[C@H]1CNC(=S)N1CC1CCCN1C[C@H](Cc1ccc(O)cc1)N1C[C@H](Cc2ccccc2)N(CC2CCCCC2)C1=S (some centres not stated)	-2%	?	?	?	-2%	-27%	/	/	/	/
O=C(Nc1ccc(F)cc1)c1nc(S(=O)(=O)Cc2ccccc2)ncc1Cl	7.1µM*	/	5µM*	23µM*	15µM*	?	3.3µM*	15µM*	2.6µM*	?
COc1ccc(S(=O)(=O)N2CCOCC2)cc1NC(=O)COc1ccc(C)cc1	-4%	i	2%	0%	-3%	-12%	/	/	/	/
O=C(c1cc(S(=O)(=O)Nc2ccccc2F)c(Cl)cc1Cl)N1CCN(CCO)CC1	-12%	i	?	-3%	-1%	/	-2%	-1%	?	-2%
COCCCNC1=C(Cl)C(=O)c2ccccc2C1=O	-71%	i	?	?	-8%	?	/	/	/	/
COc1ccc(-c2c/c(=N\c3nc(-c4ccccc4)c(C)s3)c3ccccc3o2)cc1O	-15%	/	8.9µM*	5.8µM*	5.8µM*	?	8.2µM*	?	4.1µM*	37%
COc1ccc(CCNC(=O)c2ccc(-c3ccc([N+](=O)[O-])cc3Cl)o2)cc1OC	-24%	i	10µM*	-22%	-29%	-35%	21µM*	?	9.2µM*	32%
COc1cc(NC(=O)C(CCSC)NS(=O)(=O)c2ccc3c(c2)oc(=O)n3C)cc(OC)c1 (configuration not stated)	-10%	/	0%	/	/	/	/	/	/	/
CC(=O)c1ccc(-c2cnc3c(NC=O)cc(-c4ccccc4Oc4ccccc4)cn23)cc1	-15%	/	11µM*	?	?	?	?	-18%	?	54%

Compound activity as filed in PubChem BioAssay.
